Bioassay records as filed in PubChem BioAssay.
DAX1 inh-1: DAX1 (NR0B1) inhibitors on StAR promoter, primary screen, cell-based, luminescence, SF-1 (NR5A1), full-length DAX-1 | actives 1.1% (n = 370,000) | HEK293T StAR-luciferase reporter, SF-1/DAX-1 repression relief | inhibition, % at 6.8 µM | AID 652010, 2013;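 active = inhibition above the mean over all tested compounds plus 3 SD, cut at about 3.6% in these data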;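 also: 0% = DAX-1 cells with DMSO and 100% = cells lacking DAX-1 with DMSO; higher inhibition means more luminescence from relief of DAX-1 repression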
GAA850 FXN act: FXN promoter activators, primary screen, cell-based, luciferase luminescence, HEK293 lucGAA850. HEK293 lucGAA850 FXN promoter luciferase reporter, 24 h; percent of 10 µM SAHA response. activation, % at 6 µM. actives 0.56% (n = 360,000). AID 540364, 2011;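 active = activation above the average of all compounds screened plus 3 SD, cutoff fixed separately per campaign, cut at about 7.5% in these data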;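 also: 0% = DMSO wells and 100% = 10 µM SAHA wells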
hgDAF-12 ag: H. glycines DAF-12 receptor agonists, primary screen, cell-based, luminescence, HEK293, GAL4 fusion, UAS-luciferase. HEK293 GAL4-hgDAF12 UAS-luciferase reporter, agonist luminescence; normalized to butyrate control. actives 1.8% (n = 370,000). activation, % at 6.8 µM;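 active = activation above a cutoff set at the mean of all screened compounds plus 3 SD, cut at about 10% in these data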;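 also: 0% = DMSO wells and 100% = sodium butyrate wells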
hcDAF12 agonist: H. contortus DAF-12 nuclear receptor activators, primary screen, cell-based, luminescence, HEK293, lit1-tk-luc reporter; HEK293 hcDAF-12 lit1-tk-luc reporter; 0% DMSO, 100% Δ7-dafachronic acid; activation, % at 6.8 µM; actives 1.4% (n = 370,000); AID 652067, 2013;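 active = activation above the mean of all tested compounds plus 3 SD, cut at about 5.5% in these data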;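 also: 100% = response to 3 µM Δ7-dafachronic acid high control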
DAX1 inh-2: DAX1 (NR0B1) inhibitors, primary screen, cell-based, HEK293, Gal4-DAX1, luciferase luminescence; Nuclear receptor subfamily 0 group B member 1 (Homo sapiens), P51843; HEK293 Gal4-DAX1 luciferase reporter; inhibition, % at 6.75 µM; actives 0.99% (n = 340,000);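 active = inhibition above the mean over all tested compounds plus 3 SD, cut at about 4.2% in these data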;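 also: 0% = DAX1-transfected cells with DMSO and 100% = empty-vector control cells with DMSO; inhibition shows as a rise in luminescence from relieved DAX1 repression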
Target sequence (P51843 207-470 limits assumed): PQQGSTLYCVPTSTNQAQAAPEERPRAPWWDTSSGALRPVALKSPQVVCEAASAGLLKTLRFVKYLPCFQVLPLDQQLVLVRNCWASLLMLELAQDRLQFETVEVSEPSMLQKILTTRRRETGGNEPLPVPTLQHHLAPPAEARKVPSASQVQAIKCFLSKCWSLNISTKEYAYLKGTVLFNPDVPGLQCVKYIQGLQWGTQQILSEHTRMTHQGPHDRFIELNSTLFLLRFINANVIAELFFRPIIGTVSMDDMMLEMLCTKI
ssDAF-12 act: S. stercoralis DAF-12 nuclear receptor activators, primary screen, cell-based, luminescence, HEK293, GRIP1 co-expression, lit1-tk-luc. HEK293 ssDAF-12/GRIP1 lit1-tk-luc reporter; % of 3 µM dafachronic acid response. AID 652126, 2013. actives 1% (n = 370,000). activation, % at 6.8 µM;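 active = activation above the mean over all tested compounds plus 3 SD, cut at about 0.9% in these data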;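 also: 0% = DMSO-only wells and 100% = 3 µM delta7-dafachronic acid wells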
DAX1 inh confirm: DAX1 (NR0B1) inhibitors relieving SF-1 repression, confirmation, cell-based, luminescence, HEK293T, full-length DAX-1, SF-1 activated StAR promoter. shares compounds with DAX1 inh-1. HEK293T StAR-promoter luciferase reporter, SF-1/DAX-1 repression. inhibition, % at 6.8 µM. actives 87% (n = 2,400);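 active = inhibition above the average of every tested compound plus 3 SD, cut at about 3.8% in these data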;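 also: 0% = DAX-1 cells with DMSO and 100% = no DAX-1 control cells with DMSO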
SF1 AF2mut Luc: StAR reporter signal changes without DAX1, counter-screen for DAX1 inhibitor project, cell-based, luminescence, AF-2 mutant SF-1, transactivation | AID 652136, 2013 | HEK293 StAR-luciferase, SF-1 AF2 mutant | actives 78% (n = 2,400) | shares compounds with DAX1 inh-1 | inhibition, % at 6.8 µM;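 active = inhibition above the mean of all tested compounds plus 3 SD, cut at about 3% in these data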;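 also: 0% = DAX-1 transfected cells with DMSO and 100% = cells without DAX-1 with DMSO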
An asterisk follows results filed as active; x = not tested or not shown. Hits are enriched below; roughly 4.5% of the tested compounds scored in any of these assays.

SMILES | DAX1 inh-1 | GAA850 FXN act | hgDAF-12 ag | hcDAF12 agonist | DAX1 inh-2 | ssDAF-12 act | DAX1 inh confirm | SF1 AF2mut Luc
O=C(O)c1cccc(NC(=S)NC(=O)c2ccc3ccccc3c2)c1 | 11* | -3 | 3 | -1 | -3 | -1 | 8.0* | 4.4*
CCOc1cccc2cc(-c3csc(NC(=O)CCC(=O)NCCN4CCCCC4C)n3)c(=O)oc12 (stereo not given) | 6.5* | 1 | 23* | 5 | 3 | 1 | 14* | 7.0*
COc1cc(OC)cc(C(C)c2ccc(C)cc2)c1 (stereo not given) | x | x | 4 | -1 | x | -1 | x | x
O=C(N[C@@H]1CCCc2c1cnn2-c1ccc(F)cc1F)c1ccccn1 | x | x | -2 | -4 | x | -2 | x | x
COc1ccccc1Nc1nnc(SCC2CCCCO2)s1 (stereo not given) | 5.7* | -1 | 11* | 6.0* | -1 | 0 | 4.5* | 1
O=S(=O)(Nc1cccc(-c2ccc(N3CCCCCC3)nn2)c1)c1ccc(F)cc1 | 5.7* | 5 | 4 | 4 | 2 | 0 | 2 | 3
COc1ccc(-c2c(C(=O)c3ccccc3)[nH]c(N)c2C(=O)c2c[nH]c3ccccc23)cc1OC | x | x | 1 | 3 | x | -1 | x | x
CS(=O)(=O)N[C@@H]1C[C@@H]2O[C@@H](CO)CC[C@@H]2O[C@@H]1CCc1ccc(/C=C/c2ccccc2)cc1 | 0 | x | 1 | 1 | x | -1 | x | x
CCCOC1CCCN(C(=O)c2cc(COc3c(F)cccc3F)on2)C1 (stereo not given) | 4.5* | 5 | 10 | 3 | 1 | 0 | 4.4* | 5.5*
Cc1ccc(Cc2cnc(NC(=O)c3ccco3)s2)cc1 | 6.6* | 1 | 13* | 5.9* | 0 | 1 | 16* | 5.2*
COC(=O)CC1(c2ccccc2)C(=O)c2ccccc2C1=O | 0 | -1 | -2 | -2 | 1 | -1 | x | x
COc1cc(NC2c3ccccc3C(=O)N2c2ccc(C)cn2)cc(OC)c1OC (stereo not given) | 6.1* | 3 | 8 | 2 | 4 | 0 | 3 | 3.1*
Cc1cc(NC(=O)CSc2nc(-c3cccs3)cc(C(F)(F)F)n2)no1 | -3 | 0 | -2 | -3 | -3 | -1 | x | x
Cc1cc(OCc2cc(C(=O)N3CCCCCC3)no2)cc(C)c1Cl | 5.5* | 3 | 8 | 4 | 1 | 1 | 7.1* | 4.1*
NC(=O)c1c(NC(=O)c2ccncc2)sc2c1CCCC2 | 0 | 1 | 5 | -2 | 1 | -2 | x | x
CC(C)CCn1c(=O)c2sccc2n2c(CCCC(=O)N3CCC(N4CCCCC4)CC3)nnc12 | 4.7* | 1 | 0 | 2 | 1 | -1 | 4.6* | 4.1*
COc1ccc(OC)c(S(=O)(=O)N2CCCC(c3noc(-c4ccc(C)cc4)n3)C2)c1 (stereo not given) | -1 | x | 0 | -2 | x | -2 | x | x
CC(=O)N1CCN(c2cc(-c3ccco3)nc3cc(-c4ccccc4)nn23)CC1 | x | x | -3 | -3 | x | -2 | x | x
